Laboratory results taken from PubChem BioAssay AID1159580 (chemical genetic matrix, 2015).
The campaign covered roughly 5,500 compounds. About 2,000 (36%) were called active. Not shown: some 18% with an inconclusive outcome. Rule as the data show it: active = normalized growth mostly below about 0.91 (no sharp cut-off); inconclusive = no clear call, values can overlap the other calls; inactive = mostly above about 0.92. This is one part of the list.

Test: chemical genetic growth profiling, strain panel (AID 1159580);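 also: tested at 20 µM; growth read once vehicle control cultures reached saturation at 30 °C; 1 = growth at the plate median or of vehicle wells; lower values mean less growth of the strain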
Details: S. cerevisiae deletion strains, growth OD

Measured: normalized growth

COC1=CC(=O)C(O)=C/C1=C\C=C\c1ccccc1
active: locus YAL021C, strain ccr4, stronger effect = lower value 0.0637 | locus YAL026C, strain drs2, stronger effect = lower value 0.0627 | locus YAL030W, strain snc1, stronger effect = lower value 0.0587 | locus YBL061C, strain skt5, stronger effect = lower value 0.0684 | locus YBR009C, strain hhf1, stronger effect = lower value 0.0623 | locus YBR023C, strain chs3, stronger effect = lower value 0.075 | locus YBR171W, strain sec66, stronger effect = lower value 0.0792 | locus YBR231C, strain swc5, stronger effect = lower value 0.0663 | locus YBR279W, strain paf1, stronger effect = lower value 0.068 | locus YCL011C, strain gbp2, stronger effect = lower value 0.0594 | locus YCL016C, strain dcc1, stronger effect = lower value 0.0807 | locus YCL061C, strain MRC1, stronger effect = lower value 0.0651 | locus YCL069W, strain vba3, stronger effect = lower value 0.064 | locus YCR088W, strain abp1, stronger effect = lower value 0.0619 | locus YDL005C, strain med2, stronger effect = lower value 0.0757 | locus YDL040C, strain nat1, stronger effect = lower value 0.244 | locus YDR001C, strain nth1, stronger effect = lower value 0.0607 | locus YDR069C, strain doa4, stronger effect = lower value 0.068 | locus YDR137W, strain rgp1, stronger effect = lower value 0.292 | locus YDR159W, strain sac3, stronger effect = lower value 0.166 | locus YDR195W, strain ref2 0.115 | locus YDR297W, strain sur2, stronger effect = lower value 0.0591 | locus YDR334W, strain swr1, stronger effect = lower value 0.0652 | locus YDR335W, strain msn5, stronger effect = lower value 0.0631 | locus YDR392W, strain spt3, stronger effect = lower value 0.0929 | locus YEL003W, strain gim4, stronger effect = lower value 0.0583 | locus YEL037C, strain rad23, stronger effect = lower value 0.0597 | locus YEL061C, strain CIN8 (second series), stronger effect = lower value 0.064 | locus YER015W, strain faa2, stronger effect = lower value 0.0626 | locus YER016W, strain bim1, stronger effect = lower value 0.0792 | locus YER111C, strain swi4, stronger effect = lower value 0.076 | locus YER155C, strain BEM2 (second series), stronger effect = lower value 0.0935 | locus YFR010W, strain ubp6, stronger effect = lower value 0.0686 | locus YGL167C, strain pmr1, stronger effect = lower value 0.0977 | locus YGL173C, strain kem1, stronger effect = lower value 0.0694 | locus YGL227W, strain vid30, stronger effect = lower value 0.0665 | locus YGL240W, strain doc1, stronger effect = lower value 0.0868 | locus YGL253W, strain hxk2, stronger effect = lower value 0.0562 | locus YHR013C, strain ard1, stronger effect = lower value 0.205 | locus YHR027C, strain rpn1, stronger effect = lower value 0.064 | locus YHR030C, strain SLT2, stronger effect = lower value 0.114 | locus YHR079C, strain IRE1, stronger effect = lower value 0.111 | locus YHR142W, strain chs7, stronger effect = lower value 0.0751 | locus YJL092W, strain hpr5, stronger effect = lower value 0.0609 | locus YJL095W, strain BCK1 (second series), stronger effect = lower value 0.0603 | locus YJL095W, strain BCK1, stronger effect = lower value 0.104 | locus YJL115W, strain asf1, stronger effect = lower value 0.0766 | locus YJL129C, strain trk1, stronger effect = lower value 0.0861 | locus YJL154C, strain vps35, stronger effect = lower value 0.0623 | locus YJL164C, strain tpk1, stronger effect = lower value 0.0609 | locus YJL166W, strain qcr8, stronger effect = lower value 0.0637 | locus YJL187C, strain SWE1, stronger effect = lower value 0.0601 | locus YJR066W, strain TOR1, stronger effect = lower value -0.00301 | locus YKL160W, strain elf1, stronger effect = lower value 0.073 | locus YKR026C, strain gcn3, stronger effect = lower value 0.0653 | locus YKR091W, strain srl3, stronger effect = lower value 0.0623 | locus YLL001W, strain dnm1, stronger effect = lower value 0.0646 | locus YLL026W, stronger effect = lower value 0.0594 | locus YLL041C, strain sdh2, stronger effect = lower value 0.0594 | locus YLR027C, strain aat2, stronger effect = lower value 0.0574 | locus YLR113W, strain HOG1, stronger effect = lower value 0.173 | locus YLR221C, strain rsa3, stronger effect = lower value 0.0618 | locus YLR258W, strain gsy2, stronger effect = lower value 0.0601 | locus YLR262C, strain YPT6 (second series), stronger effect = lower value 0.0834 | locus YLR320W, strain mms22, stronger effect = lower value 0.0845 | locus YLR342W, strain FKS1, stronger effect = lower value 0.0656 | locus YLR357W, strain rsc2, stronger effect = lower value 0.127 | locus YLR370C, strain arc18, stronger effect = lower value 0.0611 | locus YLR384C, strain iki3, stronger effect = lower value 0.0607 | locus YML120C, strain ndi1, stronger effect = lower value 0.0568 | locus YMR058W, strain fet3, stronger effect = lower value 0.0632 | locus YMR125W, strain sto1, stronger effect = lower value 0.0692 | locus YMR129W, stronger effect = lower value 0.0614 | locus YMR205C, strain PFK2, stronger effect = lower value 0.088 | locus YMR231W, strain pep5, stronger effect = lower value 0.068 | locus YNL071W, strain lat1, stronger effect = lower value 0.0619 | locus YNL183C, strain NPR1, stronger effect = lower value -0.000893 | locus YNL209W, strain ssb2, stronger effect = lower value 0.0644 | locus YNL248C, strain rpa49, stronger effect = lower value 0.0693 | locus YNL322C, strain KRE1 (second series), stronger effect = lower value 0.068 | locus YNR049C, strain mso1, stronger effect = lower value 0.0603 | locus YOR001W, strain rrp6, stronger effect = lower value 0.069 | locus YOR070C, strain gyp1, stronger effect = lower value 0.0623 | locus YOR080W, strain dia2, stronger effect = lower value 0.0977 | locus YOR083W, strain WHI5, stronger effect = lower value 0.0654 | locus YOR106W, strain vam3, stronger effect = lower value 0.0683 | locus YOR231W, strain MKK1, stronger effect = lower value 0.109 | locus YOR265W, strain rbl2, stronger effect = lower value 0.0614 | locus YOR270C, strain vph1, stronger effect = lower value 0.0968 | locus YOR290C, strain snf2, stronger effect = lower value 0.0813 | locus YPL051W, strain arl3, stronger effect = lower value 0.0697 | locus YPL078C, strain atp4, stronger effect = lower value 0.0641 | locus YPL106C, strain sse1, stronger effect = lower value 0.102 | locus YPL240C, strain hsp82, stronger effect = lower value 0.0581 | locus YPL256C, strain CLN2, stronger effect = lower value 0.131
